The record followed here is PubChem BioAssay AID431 (Sanford-Burnham Center for Chemical Genomics, 2006).

Molecules are shown by their SMILES. About 1,100 (1.7%) of roughly 63,000 compounds were called active. Shown is part of a subset that was picked to be rich in actives. Potency and affinity values are given separately. Values without a mark were called inactive.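 The calls were made as follows: active = compounds whose percent cytotoxicity in the single-dose primary screen, scaled between solvent and toxic-drug controls, exceeds 50; inactive = the rest.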

The assay in a line: cytotoxicity in KRAS-transformed pancreatic duct cells, primary screen, cell-based, fluorescence, HTS (AID 431).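 Also: 0% = DMSO solvent wells and 100% = doxorubicin-treated wells.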 To be noted: HPDE-C7K KRASV12 cells, Alamar Blue viability, 48 h; at 10 µM; stronger effect = higher value. On the technique in general: Resazurin is reduced to fluorescent resorufin, in cell work by metabolically active cells.
`COc1ccc(CCn2c(C)ccc2C)cc1OC`: the cytotoxicity is -8.8%.

As to `O=C(NC1CCCC1)C1C2C=CC3(CN(Cc4cccs4)C(=O)C13)O2` (stereo not drawn), the cytotoxicity is 3.8%.

For the compound `COc1ccccc1N1CCN(c2nc(N)c(C#N)c(CC#N)c2C#N)CC1`, the cytotoxicity was -4.3%.

As for `O=C(COc1ccccc1)Nc1nc2ccccc2[nH]1`, the cytotoxicity is -1.5%.

As to `O=C(CN(Cc1ccco1)C(=O)CNS(=O)(=O)c1ccccc1)NCc1ccc(F)cc1`, the cytotoxicity was 2.2%.

Turning to `O=C1CC(c2ccco2)CC(O)=C1C=NCCN1CCNCC1` (stereo not drawn), the cytotoxicity was -12.7%.

As for `O=C(Nc1ncnc2sc3c(c12)CCCCC3)c1ccco1`, the cytotoxicity is 7.3%.

For the compound `CC(=O)Nc1ccc(NC2=CC(=O)CC(C)(C)C2)cc1`, the cytotoxicity is -3%.

In the case of `Cc1ccc(NC(=O)CSC2=C(C#N)C(c3ccco3)C3=C(CCCC3=O)N2)cc1` (stereo not drawn), the cytotoxicity is 2.1%.

Turning to `CCn1c(SCC(=O)Nc2ccc3c(c2)c2ccccc2n3CC)nnc1-c1cnccn1`, the cytotoxicity is 12.2%.

`O=C(CSc1nc2sc3c(c2c(=O)n1-c1ccccc1)CCCC3)NCc1ccco1`: the cytotoxicity is 71.9% (active).

For `CCC(=O)Nc1ccc(NC(=O)c2ccco2)cc1`, the cytotoxicity was -4%.

Turning to `COc1ccc(N2C(=O)CC(Sc3nccc(C)n3)C2=O)cc1` (stereo not drawn), the cytotoxicity was 9.4%.

Turning to `CCOc1ccc2nc(-c3ccccc3)[nH]c2c1`, the cytotoxicity is 57.3% (active).

For the compound `Cc1cccc(CN2CCN(C(c3ccccc3)c3ccc(Cl)cc3)CC2)c1` (stereo not drawn), the cytotoxicity was 85.4% (active).

Take `CCN(CC)c1ccc(C(=O)Nc2cccc(F)c2)cc1`: the cytotoxicity was 57.4% (active).

With `CCOC(=O)C(C)Oc1ccc(C2NC(=O)NC(C)=C2C(C)=O)cc1Br` (stereo not drawn), the cytotoxicity was 8.9%.

Take `Cc1nnc2sc(-c3csc4c3CCCC4)nn12`: the cytotoxicity was 3.5%.

Consider `CN1CCN(CCCNC(=O)c2cc3c(-c4ccc(Cl)cc4)nn(C)c3s2)CC1`, for which the cytotoxicity is 3.3%.

`O=C(CCS(=O)(=O)c1cccc2nsnc12)NCc1ccccc1`: the cytotoxicity was -10.5%.

Regarding `Cc1csc(=N)n1CC(=O)N1CCc2ccccc21`, the cytotoxicity is -5.1%.

On to `CCOC(=O)C1=C(N)n2c(s/c(=C\c3cccnc3)c2=O)=C(C(=O)OC)C1c1cccnc1` (stereo not drawn), for which the cytotoxicity is -15.5%.

Consider `CC(C)OCCCNC(=O)CN1CCN(Cc2ccccc2Cl)C1=O`, for which the cytotoxicity is -6.4%.

With `N#Cc1nc(COc2ccc(F)cc2)oc1NCCN1CCOCC1`, the cytotoxicity is -2.9%.

In the case of `O=C1CC(O)(C(F)F)Oc2ccc3ccccc3c21` (stereo not drawn), the cytotoxicity was -1.2%.

Consider `Nc1nonc1C(=O)NCCNC(=O)c1ccccc1F`, for which the cytotoxicity is 2.3%.

For `O=C(COn1nnc2ccc(C(F)(F)F)cc21)Nc1nnc(-c2ccccc2)o1`, the cytotoxicity is 59.2% (active).

Regarding `C=CCNc1nc(N2CCCCC2)c(C#N)c2c1CN(Cc1ccccc1)CC2`, the cytotoxicity was -1.7%.

In the case of `COc1ccc2cc(CN(Cc3ccco3)C(c3nnnn3C3CCCCC3)C(C)C)c(=O)[nH]c2c1` (stereo not drawn), the cytotoxicity is 1.3%.

With `Cc1cc(C)c2c(CC(=O)NCc3ccco3)coc2c1`, the cytotoxicity is 5.6%.

Turning to `Cc1onc(-c2ccccc2)c1C(=O)Nc1ccccc1N1CCOCC1`, the cytotoxicity is 4.2%.

Regarding `COc1cccc(C2CC(c3ccc(C)cc3)Nc3nc(N)nn32)c1` (stereo not drawn), the cytotoxicity was 1.4%.

For the compound `COc1ccccc1-c1nnc2sc(-c3cc4ccccc4o3)nn12`, the cytotoxicity is 61.8% (active).

As to `CC(C)[C@H](NC(=O)OC(C)(C)C)c1nnc(S(=O)(=O)Cc2c(F)cccc2Cl)o1`, the cytotoxicity was -5.9%.

Turning to `O=c1[nH]nc2c3ccccc3cnn12`, the cytotoxicity is -22%.

As to `CCCCCc1c(C)nc(Nc2nc(C)c3cc(OC)ccc3n2)[nH]c1=O`, the cytotoxicity is 9.7%.

As for `CCOC(=O)c1c(-c2cccs2)csc1NC(=O)CN1CC(C)OC(C)C1` (stereo not drawn), the cytotoxicity was 60.6% (active).

On to `COC(=O)c1c(C)[nH]c(C(=O)C(C)Sc2nnc(-c3cc(OC)c(OC)c(OC)c3)o2)c1C` (stereo not drawn), for which the cytotoxicity was 11.4%.

Turning to `COC(=O)c1ccccc1NC(=O)Cn1c(-c2nonc2N)nc2ccccc21`, the cytotoxicity was 41.3%.

For `Cc1c(/C=N/n2cnnc2)c2ccccc2n1CCOc1ccccc1`, the cytotoxicity is 43.4%.

As for `CN1CCN(c2nc(-c3cccs3)cc(C(F)(F)F)n2)CC1`, the cytotoxicity is 3.2%.

For the compound `Nc1cc(N)cc(-c2nc3ccccc3o2)c1`, the cytotoxicity is 15.3%.

As for `Cc1ccc(NC(=O)CSCc2c(C)noc2C)cc1C`, the cytotoxicity is -2.9%.

Turning to `Cc1sc(NC(=O)c2ccco2)c(C(c2cccnc2)N2CCN(c3ccc(F)cc3)CC2)c1C` (stereo not drawn), the cytotoxicity is 1.9%.

Take `O=C(CN1C(=O)c2ccccc2S1(=O)=O)NC1CCCCCC1`: the cytotoxicity is 1.2%.

With `COc1ccccc1C(=O)N1CCN(c2cccc(C(F)(F)F)c2)CC1`, the cytotoxicity is 62.5% (active).

For `COc1ccc(C2C(C(C)=O)=C(O)C(=O)N2C)c(OC)c1` (stereo not drawn), the cytotoxicity was 18.5%.

Take `Cc1cccc2cc(C#N)c(N3CCN(C)CC3)nc12`: the cytotoxicity is 1.8%.

In the case of `Cc1n[nH]c(C)c1Cc1ccc(C(=O)O)cc1`, the cytotoxicity is -13.2%.

Take `CSC1=C(C#N)C2(CCCC2)C(C#N)=C(N)N1`: the cytotoxicity is 30.6%.

For the compound `COc1cc(-c2nnc3n2N=C(c2ccccc2)CS3)cc(OC)c1OC`, the cytotoxicity was 63.5% (active).

With `CCc1cc(C)cc(OCCNC(=O)c2ncn[nH]2)c1`, the cytotoxicity was 30%.

As for `CCOC(=O)c1c(C)c(C(=O)N2CCCCCC2)c(C)n1CC`, the cytotoxicity is -2.8%.

As to `OC1C[N+]2(CCCCC2)C1`, the cytotoxicity was -0.4%.

For `CC(C)(O)C1=NOC(c2ccccc2)C1` (stereo not drawn), the cytotoxicity is 6.7%.

On to `OCCN(Cc1ccccc1)Cc1ccccc1F`, for which the cytotoxicity was -13.3%.

As to `CC(=O)Nc1ccc(-c2cn3ccsc3n2)cc1`, the cytotoxicity is 6.9%.

On to `c1ccc(Cn2c(SCc3nc4ccccc4s3)nnc2-c2ccco2)cc1`, for which the cytotoxicity was 8.5%.

Take `CCOC(=O)c1[nH]c2ccc(F)cc2c1NC(=O)C(C)N1CCc2cc(OC)c(OC)cc2C1` (stereo not drawn): the cytotoxicity is 53.6% (active).

In the case of `CC(C)=C1C2C=CC1C(C(=O)Nc1cc(C)ccc1C)C2C(=O)O` (stereo not drawn), the cytotoxicity is -14.9%.

In the case of `CCc1ccc(-n2c(O)cnc2Nc2nc(C)cc(C)n2)cc1`, the cytotoxicity is -3%.

Consider `CCN(CC)c1ccc(NC(=O)c2ccc(NC(=O)C3CCCO3)cc2)c(C)c1` (stereo not drawn), for which the cytotoxicity was -1.3%.

Turning to `CC1=C(C(=O)Nc2cccc(C)n2)C(c2ccc3c(c2)OCO3)C2=C(CC(c3ccco3)CC2=O)N1` (stereo not drawn), the cytotoxicity was 7.4%.

Take `CCOC(=O)c1c(C)n(C)c2ccc(O)c(CN3CCN(C)CC3)c12`: the cytotoxicity is 4.9%.

For the compound `CCCOC(=O)Nc1nc2ccccc2o1`, the cytotoxicity is -0.4%.

`OC[C@H]1O[C@@H](n2cnc3c(NC4CCCC4)ncnc32)[C@H](O)[C@@H]1O`: the cytotoxicity was 3.7%.

In the case of `S=c1[nH]nc(Cc2c[nH]c3ccccc23)o1`, the cytotoxicity was 1.2%.

On to `CS(=O)(=O)NCCCc1ccccc1`, for which the cytotoxicity is -3.7%.
